Data on 40 compounds can be found in PubChem BioAssay (Tox21).

The source made the active and inactive calls. Calls come from the whole dose curve; as a rule, active = well fitted curve in the direction sought with a large enough effect in the repeat runs; inconclusive = weak or mixed curves; inactive = flat fitted curve, though single readings scatter.
% is set by controls: 0 for no effect and ±100 for the full control effect.

This assay is described as follows: qHTS assay to test for compound auto fluorescence at 535 nm (green) in HEK293 cell free culture (AID 720682). As to conditions: cell-free medium, green autofluorescence 485/535 nm; series mostly up to 91.3 µM; activity change: at the top concentration. The text has this:
U.S. Tox21 Program National Center for Advancing Translational Sciences [NCATS] NIH Chemical Genomics Center [NCGC] U.S. Environmental Protection Agency [EPA] National Institutes of Environmental Health Sciences [NIEHS] National Toxicology Program [NTP] U.S. Food and Drug Administration [FDA] Tox21 Assay Overview: Compound auto fluorescence often interferes with screening of the compound library against various biological targets and signaling pathways. Some of these compounds may have fluorophoric properties. Such properties may interfere with the assay outputs resulting in false positives and/or negatives. To decrease such complications and ensure the compound activities are relevant in terms of biological response, the Tox21 10K compound library was screened for auto fluorescence. From the fluorophores used as reporter signals in our screening assays, the auto fluorescence equivalencies of compounds against three fluorophores have been evaluated: Triamterene, Fluorescein and Rose Bengal sodium for blue, green and red fluorescence, respectively. The fluorescence intensities were measured using Excitation/Emission wavelengths at 405/460nm, 485/535nm and 540/590nm for blue, green and red labels, respectively. This assay includes the green fluorescence data.
Tox21 Assay Protocol Summary: 5 uL of culture medium (DMEM containing 10% FBS) per well was dispensed into black wall/clear bottom 1536-well plates using a Multidrop Combi Dispenser (ThermoFisher Scientific, Waltham, MA). After 23 nL compound or DMSO vehicle was transferred into assay plate by a pintool work station (Kalypsys, San Diego, CA), fluorescence intensities in the assay plates were measured by an Envision (PerkinElmer, Shelton, CT) plate reader using three labels for measuring blue, green and red fluorescence at […] 460, 535 and 590nm respectively.
For orientation: qHTS replaces the single test concentration by a dilution series.
As for `CC(C(=O)O)c1ccc2c(c1)[nH]c1ccc(Cl)cc12` (stereo not given), the “activity change” value was -0.0106% [at 46 µM, active compounds read high] (inactive).

With `COc1cc2nc(N3CCN(C(=O)c4ccco4)CC3)nc(N)c2cc1OC`, the “activity change” value was -0.0106% [at 46 µM, active compounds read high] (inactive).

In the case of `c1ccc(SSc2ccccc2)cc1`, the “activity change” value was 0.0624% (inactive).

Regarding `CN1CCC[C@@H]1CCO[C@](C)(c1ccccc1)c1ccc(Cl)cc1`, the “activity change” value is 0.0146% [at 46 µM, active compounds read high] (inactive).

On to `C#C[C@]1(O)CC[C@H]2[C@@H]3[C@H](C)CC4=C(CCC(=O)C4)[C@H]3CC[C@@]21C`, for which the “activity change” value was 0.0183% [at 46 µM, active compounds read high] (inactive).

In the case of `CCCCCCCCCCCCOC(=O)c1ccc(O)cc1`, the “activity change” value is -0.11% (inactive).

Consider `Cc1ccc(C(=O)O)cc1`, for which the “activity change” value is -0.103% [at 95.7 µM, active compounds read high] (inactive).

Turning to `CCC(=O)OC(=O)CC`, the “activity change” value is 0.039% (inactive).

On to `CCC(C)n1ncn(-c2ccc(N3CCN(c4ccc(OC[C@H]5CO[C@](Cn6cncn6)(c6ccc(Cl)cc6Cl)O5)cc4)CC3)cc2)c1=O` (stereo not given in full), for which the “activity change” value was -0.37% [at 46 µM, active compounds read high] (inactive).

For the compound `CCC(CC)C(C)CCOC(C)=O` (stereo not given), the “activity change” value is -0.0475% (inactive).

For `O=[N+]([O-])c1ccc(F)c(Cl)c1`, the “activity change” value is -0.0454% (inactive).

With `C=CCn1c(=O)n(CC=C)c(=O)n(CC=C)c1=O`, the “activity change” value is -0.0298% (inactive).

`CC1(C)CC(O)CC(C)(C)N1`: the “activity change” value is 0.061% [at 95.7 µM, active compounds read high] (inactive).

Turning to `O=C(O)CN(CCN(CC(=O)O)CC(=O)O)CC(=O)O`, the Potency result was “inactive”.

Turning to `Cc1c(C)c([N+](=O)[O-])c(C(C)(C)C)c([N+](=O)[O-])c1C`, the “activity change” value was 0.0695% (inactive).

In the case of `CCN(CCN)c1cccc(C)c1`, the Potency entry is “inactive”.

Turning to `Nc1nc2c(ncn2COCCO)c(=O)[nH]1`, the activity change is -0.0229% [at 18.6 µM, active compounds read high] (inactive).

Consider `CC(=O)[C@H]1CC[C@H]2[C@@H]3CCC4=CC(=O)CC[C@]4(C)[C@H]3CC[C@]12C`, for which the Potency entry is “inactive”.

`COc1ccc(NC(=O)CC(C)=O)cc1`: the “activity change” value was -0.0154% (inactive).

As for `O=C(Oc1ccccc1)Oc1ccccc1`, the “activity change” value is 0.108% (inactive).

Consider `CCN(CC)c1ccc2c(-c3ccc(S(=O)(=O)O)cc3S(=O)(=O)[O-])c3ccc(=[N+](CC)CC)cc-3oc2c1`, for which the “activity change” value is 0.903% [at 95.7 µM, active compounds read high] (inactive).

As to `NC(=S)NC(N)=S`, the “activity change” value is -0.0081% (inactive).

For the compound `O=C(O)O`, the activity change is -0.0576% [at 3.72 µM, active compounds read high] (inactive).

Take `FC(F)(F)c1cccc(Cl)c1`: the “activity change” value is 0.053% (inactive).

Turning to `Cc1c2ccccc2c(C)c2c1ccc1ccccc12`, the Potency result was “inactive”.

For the compound `CCCCNS(=O)(=O)c1ccc(C)cc1`, the “activity change” value is 0.0025% (inactive).

In the case of `c1ccsc1`, the “activity change” value is -0.103% (inactive).

As for `O=C(/C=C/c1ccccc1)OC/C=C/c1ccccc1`, the “activity change” value is 0.0398% (inactive).

In the case of `CCO[C@@H]1O[C@H](C(COCc2ccccc2)OCc2ccccc2)[C@H](OCc2ccccc2)[C@H]1O` (stereo not given in full), the activity change was -0.0677% [at 18.6 µM, active compounds read high] (inactive).

For the compound `CCCCCCC1CCCC(=O)O1` (stereo not given), the “activity change” value was 0.0354% (inactive).

For the compound `O=C(O)Cc1ccccc1Nc1c(Cl)cccc1Cl`, the Potency entry is “inactive”.

For `OCCN1CCN(CCCN2c3ccccc3Sc3ccc(C(F)(F)F)cc32)CC1`, the “activity change” value is -0.0657% [at 46 µM, active compounds read high] (inactive).

As to `COc1ccc(-c2coc3cc(O)ccc3c2=O)cc1`, the “activity change” value is -0.0371% (inactive).

For `Cc1cc(-c2ccc(N=Nc3cc(S(=O)(=O)O)c4ccccc4c3N)c(C)c2)ccc1N=Nc1cc(S(=O)(=O)O)c2ccccc2c1N`, the “activity change” value is 0.0511% (inactive).

Take `C=C(CC)C(=O)c1ccc(OCC(=O)O)c(Cl)c1Cl`: the Potency result was “inactive”.

In the case of `OC1CCC(C2CCCCC2)CC1` (stereo not given), the “activity change” value was 0.112% (inactive).

Turning to `O=C(Nc1ccc2c(O)c(N=Nc3ccc(N=Nc4ccc(S(=O)(=O)O)cc4)cc3)c(S(=O)(=O)O)cc2c1)c1ccccc1`, the “activity change” value is -1.11% (inactive).

As to `CN(C)Cc1cc(C(C)(C)C)c(O)c(C(C)(C)C)c1`, the “activity change” value was 0.0021% (inactive).

For `CC(=O)Oc1cc2c(s1)CCN(C(C(=O)C1CC1)c1ccccc1F)C2` (stereo not given), the “activity change” value was 0.0272% [at 46 µM, active compounds read high] (inactive).

In the case of `O=c1[nH]c2ccccc2n1CCCN1CCN(C(c2ccccc2)c2ccccc2)CC1`, the “activity change” value is 0.0096% [at 46 µM, active compounds read high] (inactive).
